# “And” between values parts separate entries of the source, which are not always exact repeats. Identical values can stand only once. Screen size: about 5,500 compounds; about 2,000 (36%) were called active. About 18% were inconclusive and are not listed. Rule as the data show it: active = normalized growth mostly below about 0.91 (no sharp cut-off); inconclusive = no clear call, values can overlap the other calls; inactive = mostly above about 0.92. The list shows a part of the results.
# Assay: chemical genetic growth profiling, strain panel (AID 1159580);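 also: tested at 20 µM; growth read once vehicle control cultures reached saturation at 30 °C; 1 = growth at the plate median or of vehicle wells; lower values mean less growth of the strain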
# Settings: S. cerevisiae deletion strains, growth OD
smiles,measurement,setting,value
CC(C)=CCOc1c2occc2cc2ccc(=O)oc12,normalized growth,"locus YAL013W, strain DEP1, stronger effect = lower value",0.734 (active)
same,normalized growth,"locus YAL021C, strain ccr4, stronger effect = lower value",0.963 (inactive)
same,normalized growth,"locus YAL026C, strain drs2, stronger effect = lower value",0.874 (active)
same,normalized growth,"locus YAL030W, strain snc1, stronger effect = lower value",0.928 (active)
same,normalized growth,"locus YBL061C, strain skt5, stronger effect = lower value",0.892 (active)
same,normalized growth,"locus YBR009C, strain hhf1, stronger effect = lower value",0.851 (active)
same,normalized growth,"locus YBR021W, strain FUR4, stronger effect = lower value",0.74 (active)
same,normalized growth,"locus YBR023C, strain chs3, stronger effect = lower value",0.864 (active)
same,normalized growth,"locus YBR171W, strain sec66, stronger effect = lower value",0.865 (active)
same,normalized growth,"locus YBR229C, strain ROT2, stronger effect = lower value",0.896 (active)
same,normalized growth,"locus YBR231C, strain swc5, stronger effect = lower value",0.922 (inactive)
same,normalized growth,"locus YBR279W, strain paf1, stronger effect = lower value",0.921 (active)
same,normalized growth,"locus YCL011C, strain gbp2, stronger effect = lower value",0.849 (active)
same,normalized growth,"locus YCL016C, strain dcc1, stronger effect = lower value",0.859 (active)
same,normalized growth,"locus YCL029C, strain bik1, stronger effect = lower value",0.804 (active)
same,normalized growth,"locus YCL061C, strain MRC1, stronger effect = lower value",0.876 (active)
same,normalized growth,"locus YCL069W, strain vba3, stronger effect = lower value",0.912 (active)
same,normalized growth,"locus YCR088W, strain abp1, stronger effect = lower value",0.928 (inactive)
same,normalized growth,"locus YDL005C, strain med2, stronger effect = lower value",0.947 (inactive)
same,normalized growth,"locus YDL035C, strain GPR1, stronger effect = lower value",0.857 (active)
same,normalized growth,"locus YDL040C, strain nat1, stronger effect = lower value",0.934 (inactive)
same,normalized growth,"locus YDL074C, strain BRE1, stronger effect = lower value",0.606 (active)
same,normalized growth,"locus YDL101C, strain DUN1, stronger effect = lower value",0.559 (active)
same,normalized growth,"locus YDL185W, strain tfp1, stronger effect = lower value",0.875 (active)
same,normalized growth,"locus YDL192W, strain arf1, stronger effect = lower value",0.67 (active)
same,normalized growth,"locus YDR001C, strain nth1, stronger effect = lower value",0.899 (active)
same,normalized growth,"locus YDR069C, strain doa4, stronger effect = lower value",0.923 (inactive)
same,normalized growth,"locus YDR101C, strain arx1, stronger effect = lower value",0.808 (active)
same,normalized growth,"locus YDR137W, strain rgp1, stronger effect = lower value",0.729 (active)
same,normalized growth,"locus YDR150W, strain NUM1, stronger effect = lower value",0.899 (active)
same,normalized growth,"locus YDR159W, strain sac3, stronger effect = lower value",0.944 (inactive)
same,normalized growth,"locus YDR162C, strain NBP2, stronger effect = lower value",0.507 (active)
same,normalized growth,"locus YDR195W, strain ref2",1.07 (inactive)
same,normalized growth,"locus YDR297W, strain sur2, stronger effect = lower value",0.926 (inactive)
same,normalized growth,"locus YDR318W, strain mcm21, stronger effect = lower value",0.649 (active)
same,normalized growth,"locus YDR334W, strain swr1, stronger effect = lower value",0.892 (active)
same,normalized growth,"locus YDR335W, strain msn5, stronger effect = lower value",0.942 (inactive)
same,normalized growth,"locus YDR388W, stronger effect = lower value",0.837 (active)
same,normalized growth,"locus YDR392W, strain spt3, stronger effect = lower value",0.353 (active)
same,normalized growth,"locus YDR502C, strain sam2, stronger effect = lower value",0.736 (active)
same,normalized growth,"locus YEL003W, strain gim4, stronger effect = lower value",0.929 (inactive)
same,normalized growth,"locus YEL037C, strain rad23, stronger effect = lower value",0.937 (inactive)
same,normalized growth,"locus YEL061C, strain CIN8 (second series), stronger effect = lower value",0.929 (inactive)
same,normalized growth,"locus YER015W, strain faa2, stronger effect = lower value",0.935 (inactive)
same,normalized growth,"locus YER016W, strain bim1, stronger effect = lower value",0.927 (inactive)
same,normalized growth,"locus YER110C, stronger effect = lower value",0.728 (active)
same,normalized growth,"locus YER111C, strain swi4, stronger effect = lower value",0.929 (inactive)
same,normalized growth,"locus YER155C, strain BEM2 (second series), stronger effect = lower value",0.509 (active)
same,normalized growth,"locus YER155C, strain BEM2, stronger effect = lower value",0.575 (active)
same,normalized growth,"locus YER167W, strain BCK2, stronger effect = lower value",0.722 (active)
same,normalized growth,"locus YFR010W, strain ubp6, stronger effect = lower value",0.938 (inactive)
same,normalized growth,"locus YGL078C, strain dbp3, stronger effect = lower value",0.92 (active)
same,normalized growth,"locus YGL086W, strain mad1, stronger effect = lower value",0.678 (active)
same,normalized growth,"locus YGL167C, strain pmr1, stronger effect = lower value",0.887 (active)
same,normalized growth,"locus YGL173C, strain kem1, stronger effect = lower value",0.885 (active)
same,normalized growth,"locus YGL227W, strain vid30, stronger effect = lower value",0.918 (inactive)
same,normalized growth,"locus YGL240W, strain doc1, stronger effect = lower value",0.741 (active)
same,normalized growth,"locus YGL248W, strain PDE1, stronger effect = lower value",0.672 (active)
same,normalized growth,"locus YGL253W, strain hxk2, stronger effect = lower value",0.807 (active)
same,normalized growth,"locus YGR135W, strain pre9, stronger effect = lower value",0.666 (active)
same,normalized growth,"locus YGR252W, strain gcn5, stronger effect = lower value",0.519 (active)
same,normalized growth,"locus YHR013C, strain ard1, stronger effect = lower value",0.87 (inactive)
same,normalized growth,"locus YHR027C, strain rpn1, stronger effect = lower value",0.954 (inactive)
same,normalized growth,"locus YHR030C, strain SLT2, stronger effect = lower value",0.978 (inactive)
same,normalized growth,"locus YHR079C, strain IRE1 (second series), stronger effect = lower value",0.856 (active)
same,normalized growth,"locus YHR079C, strain IRE1, stronger effect = lower value",0.975 (inactive)
same,normalized growth,"locus YHR094C, strain hxt1, stronger effect = lower value",0.821 (active)
same,normalized growth,"locus YHR129C, strain ARP1, stronger effect = lower value",0.652 (active)
same,normalized growth,"locus YHR142W, strain chs7, stronger effect = lower value",0.679 (active)
same,normalized growth,"locus YHR200W, strain rpn10, stronger effect = lower value",0.822 (active)
same,normalized growth,"locus YIL066C, strain RNR3, stronger effect = lower value",0.697 (active)
same,normalized growth,"locus YIL073C, strain SPO22, stronger effect = lower value",0.792 (inactive)
same,normalized growth,"locus YIL125W, strain kgd1, stronger effect = lower value",0.895 (active)
same,normalized growth,"locus YIR030C, strain dcg1, stronger effect = lower value",0.842 (active)
same,normalized growth,"locus YJL092W, strain hpr5, stronger effect = lower value",0.9 (active)
same,normalized growth,"locus YJL095W, strain BCK1 (second series), stronger effect = lower value",0.898 (active)
same,normalized growth,"locus YJL095W, strain BCK1, stronger effect = lower value",0.297 (active) and 0.984 (inactive)
same,normalized growth,"locus YJL115W, strain asf1, stronger effect = lower value",0.922 (inactive)
same,normalized growth,"locus YJL129C, strain trk1, stronger effect = lower value",0.774 (active)
same,normalized growth,"locus YJL134W, strain LCB3, stronger effect = lower value",0.895 (active)
same,normalized growth,"locus YJL154C, strain vps35, stronger effect = lower value",0.935 (inactive)
same,normalized growth,"locus YJL164C, strain tpk1, stronger effect = lower value",0.859 (active)
same,normalized growth,"locus YJL166W, strain qcr8, stronger effect = lower value",0.895 (active)
same,normalized growth,"locus YJL168C, strain set2, stronger effect = lower value",0.875 (active)
same,normalized growth,"locus YJL187C, strain SWE1 (second series), stronger effect = lower value",0.739 (active)
same,normalized growth,"locus YJL187C, strain SWE1, stronger effect = lower value",0.929 (inactive)
same,normalized growth,"locus YJR043C, strain POL32, stronger effect = lower value",0.742 (active)
